From the supplement of paper PMC6089552
Out of some 3,200 compounds screened, about 300 (9.4%) showed activity. The list comes from a sample in which actives are over-represented; it also holds similar structures and randomly drawn compounds.

Test system: A673/TR/shEF
Experiment: cell viability (LOESS-normalised, relative to median of negative controls) (log2 ratio); higher = more viable cells (less compound effect), active = hit call of the paper (over 3 MAD below the median)
Conditions: treatment time: 72 h
Summary of the method: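 A673/TR/shEF Ewing sarcoma cells were plated at 1,500 per well in 384-well plates and cultured with or without doxycycline, added 24 h before compounds, to induce EWS-FLI1 shRNA knockdown. Library compounds at two or more concentrations, alongside DMSO controls, were applied for three days. Cell viability was measured by CellTiter-Glo luminescence on an Envision reader. Readings were LOESS-corrected per plate, divided by the median of negative controls and log2-transformed, and hits were wells lying at least three median absolute deviations from the median of all screened wells.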

[1] = 0.25 µM, library screen: screen1, EWS-FLI1 expression: high (no doxycycline)
[2] = 0.25 µM, library screen: screen1, EWS-FLI1 expression: low (doxycycline-induced shRNA knockdown)
[3] = 2.5 µM, library screen: screen1, EWS-FLI1 expression: high (no doxycycline)
[4] = 2.5 µM, library screen: screen1, EWS-FLI1 expression: low (doxycycline-induced shRNA knockdown)
[5] = 0.25 µM, library screen: screen2, EWS-FLI1 expression: high (no doxycycline)
[6] = 0.25 µM, library screen: screen2, EWS-FLI1 expression: low (doxycycline-induced shRNA knockdown)
[7] = 2.5 µM, library screen: screen2, EWS-FLI1 expression: high (no doxycycline)
[8] = 2.5 µM, library screen: screen2, EWS-FLI1 expression: low (doxycycline-induced shRNA knockdown)
[9] = 0.103 µM, library screen: screen3, EWS-FLI1 expression: high (no doxycycline)
[10] = 0.103 µM, library screen: screen3, EWS-FLI1 expression: low (doxycycline-induced shRNA knockdown)
[11] = 0.308 µM, library screen: screen3, EWS-FLI1 expression: high (no doxycycline)
[12] = 0.308 µM, library screen: screen3, EWS-FLI1 expression: low (doxycycline-induced shRNA knockdown)
[13] = 0.926 µM, library screen: screen3, EWS-FLI1 expression: high (no doxycycline)
[14] = 0.926 µM, library screen: screen3, EWS-FLI1 expression: low (doxycycline-induced shRNA knockdown)
[15] = 2.8 µM, library screen: screen3, EWS-FLI1 expression: high (no doxycycline)
[16] = 2.8 µM, library screen: screen3, EWS-FLI1 expression: low (doxycycline-induced shRNA knockdown)
[17] = 8.3 µM, library screen: screen3, EWS-FLI1 expression: high (no doxycycline)
[18] = 8.3 µM, library screen: screen3, EWS-FLI1 expression: low (doxycycline-induced shRNA knockdown)
[19] = 25 µM, library screen: screen3, EWS-FLI1 expression: high (no doxycycline)
[20] = 25 µM, library screen: screen3, EWS-FLI1 expression: low (doxycycline-induced shRNA knockdown)

Measured: cell viability (log2)

COc1ccc(CN2CCN(Cc3ccc(C)cc3)CC2)c(OC)c1OC
inactive: [1] 0.0669 | [2] 0.0696 | [3] 0.138 | [4] 0.00566

C=CCc1ccc(OC(=O)c2ccccc2)c(OC)c1
inactive: [1] 0.102 | [2] -0.0537 | [3] 0.111 | [4] 0.0334

C=CCc1ccc(O)c(OC)c1
inactive: [1] 0.0882 | [2] 0.124 | [3] 0.127 | [4] 0.12

N/C(=N\S(=O)(=O)Cc1ccccc1)Nc1nc2ccccc2o1
inactive: [1] 0.0883 | [2] 0.00923 | [3] 0.149 | [4] 0.031

COc1ccc2c(c1)CCC1=CC(=O)CCC12C (stereo not given)
inactive: [1] 0.119 | [2] 0.144 | [3] 0.0987 | [4] 0.126

OC[C@@H](O)[C@@H](O[C@@H]1O[C@H](CO)[C@@H](O)[C@H](O)[C@H]1O)[C@H](O)[C@@H](O)CO
inactive: [1] 0.117 | [2] 0.055 | [3] 0.143 | [4] 0.0198

NC(N)=NCCN1CCCCCCC1
inactive: [1] 0.086 | [2] 0.0896 | [3] 0.182 | [4] 0.105

[O-]n1ccccc1=S.[O-]n1ccccc1=S.[Zn+2]
inactive: [1] 0.17 | [2] 0.0708 | [4] 0.0604
active: [3] -0.205

O=C([O-])[O-].[Ca+2]
inactive: [5] 0.129 | [6] 0.105 | [7] 0.151 | [8] 0.0778

COc1ccc(CN2CCN(Cc3ccc(OC)c(OC)c3OC)CC2)cc1OC
inactive: [1] 0.061 | [2] 0.00924 | [3] 0.123 | [4] 0.0982

CC(C)N1C(=O)C(=C2C(=O)N(C)c3ccccc32)SC1=S
inactive: [1] 0.0638 | [2] 0.00946 | [3] 0.0618 | [4] 0.138

C[C@H]1C(=O)CC[C@@H]2[C@]1(C)CC[C@H]1[C@@]2(C)CC[C@@]2(C)[C@@H]3CC(C)(C)CC[C@]3(C)CC[C@]12C
inactive: [1] 0.031 | [2] 0.0462 | [3] 0.0143 | [4] 0.0816

O=c1c(O)c(-c2cc(O)c(O)c(O)c2)oc2cc(O)cc(O)c12
inactive: [1] 0.0195 | [2] 0.156 | [5] 0.118 | [6] 0.093 | [3] 0.0517 | [4] 0.0582 | [7] 0.111 | [8] 0.0599

O=c1c(O)c(-c2ccc(O)c(O)c2)oc2cc(O)cc(O)c12
inactive: 0.025 µM, library screen: screen1, EWS-FLI1 expression: high (no doxycycline) 0.22 | 0.025 µM, library screen: screen1, EWS-FLI1 expression: low (doxycycline-induced shRNA knockdown) 0.00571 | [1] 0.112 | [2] 0.018 | [5] 0.12 | [6] 0.0619 | [3] 0.108 | [4] 0.0969 | [7] 0.176 | [8] 0.00939 | 25 µM, library screen: screen1, EWS-FLI1 expression: low (doxycycline-induced shRNA knockdown) 0.0272
active: 25 µM, library screen: screen1, EWS-FLI1 expression: high (no doxycycline) -1.43

COc1cc(O)c2c(=O)c(O)c(-c3ccc(O)c(O)c3)oc2c1
inactive: [1] -0.00867 | [2] 0.0259 | [3] 0.0453 | [4] 0.0969

N#Cc1c2c(c(Nc3ccc(O)cc3)n3c1nc1ccccc13)CCC2
inactive: [1] 0.0182 | [2] 0.0391 | [3] 0.0659 | [4] 0.0482

CCOC(=O)c1c(C)cc(O)cc1O
inactive: [1] 0.0788 | [2] 0.0693 | [3] 0.0357 | [4] 0.0819

CC1=C(C(=O)OC2CCCC2)C(c2coc3ccccc3c2=O)C2=C(CC(C)(C)CC2=O)N1 (stereo not given)
inactive: [1] 0.0783 | [2] 0.0738 | [3] 0.145 | [4] 0.0146

C#CCN(C)Cc1ccccc1
inactive: [1] 0.0858 | [2] 0.0954 | [5] 0.078 | [6] -0.0346 | [3] 0.175 | [4] 0.102
active: [7] -1.76 | [8] -2.08

CN(C)CCN(Cc1ccccc1)c1ccccn1
inactive: [1] 0.0764 | [2] 0.111 | [3] 0.247 | [4] 0.229

C#CCN(C)CCCOc1ccc(Cl)cc1Cl
inactive: [5] 0.27 | [6] 0.097 | [7] 0.132 | [8] 0.147

COc1ccc(CN2CCN(Cc3ccc(OC)c(OC)c3OC)CC2)cc1Br
inactive: [1] 0.104 | [2] 0.0582 | [3] 0.0165 | [4] 0.0422

Cc1ccc(OCC(=O)N2CCC(C)CC2)c(C)c1
inactive: [1] 0.0605 | [2] 0.118 | [3] 0.14 | [4] 0.114

COc1ccc2c(c1)CCC1=CC(=O)CC[C@@]12C
inactive: [1] 0.0515 | [2] 0.00881 | [3] 0.19 | [4] 0.155

CC1C2C(CC3C4CC[C@@H]5CC(=O)CC[C@]5(C)C4CC[C@@]32C)OC12CC[C@@H](C)CO2 (stereo not given in full)
inactive: [1] 0.0621 | [2] 0.0593 | [3] 0.124 | [4] 0.0882

COCCN1C(=O)/C(=C\c2ccc(-c3ccc(Br)cc3)o2)SC1=S
inactive: [1] 0.0753 | [2] 0.00476 | [3] 0.101 | [4] 0.0615

CN(Cc1cnc2nc(N)nc(N)c2n1)c1ccc(C(=O)N[C@@H](CCC(=O)O)C(=O)O)cc1
inactive: 0.025 µM, library screen: screen2, EWS-FLI1 expression: high (no doxycycline) 0.0134 | 0.025 µM, library screen: screen2, EWS-FLI1 expression: low (doxycycline-induced shRNA knockdown) 0.0597 | [9] -0.0597 | [10] 0.0506 | [6] 0.0894 | [12] 0.0568 | [14] 0.0108 | [8] 0.0271 | [16] 0.0377 | [18] 0.0521 | 25 µM, library screen: screen2, EWS-FLI1 expression: low (doxycycline-induced shRNA knockdown) 0.0873 | [20] 0.0291
active: [5] -0.406 | [11] -0.512 | [13] -0.53 | [7] -0.754 | [15] -0.711 | [17] -0.751 | 25 µM, library screen: screen2, EWS-FLI1 expression: high (no doxycycline) -0.743 | [19] -0.797

CN(Cc1cnc2nc(N)nc(N)c2n1)c1ccc(C(=O)N[C@H](CCC(=O)O)C(=O)O)cc1
inactive: [5] 0.209 | [6] 0.115 | [7] 0.0762 | [8] 0.165

Nc1nc(=O)c2nc(CNc3ccc(C(=O)N[C@@H](CCC(=O)O)C(=O)O)cc3)cnc2[nH]1
inactive: [1] 0.0181 | [2] 0.031 | [3] 0.0902 | [4] 0.0775

CCCCCN(CCCCC)C(=O)C(CCC(=O)O)NC(=O)c1ccc(Cl)c(Cl)c1 (stereo not given)
inactive: [5] 0.131 | [6] 0.0648 | [7] 0.114 | [8] 0.0564

Nc1nc(N)c2nc(CNc3ccc(C(=O)N[C@@H](CCC(=O)O)C(=O)O)cc3)cnc2n1
active: [1] -1.62 | [2] -0.186
inactive: [5] 0.137 | [6] 0.126 | [3] 0.122 | [4] 0.141 | [7] 0.123 | [8] 0.134

O=C(O)CCC(NC(=O)c1ccccc1C(=O)O)C(=O)O (stereo not given)
inactive: [5] 0.0764 | [6] 0.0149 | [7] 0.157 | [8] 0.0718

CC(=O)O[C@H]1CC2(C)[C@@H](C[C@@H](O)[C@H]3[C@@]4(C)CC[C@@H](O)[C@@H](C)[C@@H]4CC[C@@]32C)/C1=C(/CCC=C(C)C)C(=O)O (stereo not given in full)
inactive: [5] 0.0714 | [6] 0.0604 | [7] 0.159 | [8] 0.0152

CC1CCC2(CO)CCC3(C)C(=CCC4C5(C)CCC(O)C(C)(C)C5CCC43C)C2C1C (stereo not given)
inactive: [1] 0.00774 | [2] -0.0265 | [3] 0.0749 | [4] 0.092

Cn1cnc2c(F)c(Nc3ccc(Br)cc3Cl)c(C(=O)NOCCO)cc21
active: [13] -0.189 | [15] -0.222 | [17] -0.293 | [19] -0.303
inactive: [9] -0.0515 | [10] 0.111 | [11] -0.109 | [12] 0.0965 | [14] 0.113 | [16] 0.014 | [18] 0.0549 | [20] -0.089

Cc1ccccc1CN1CCN(Cc2ccco2)CC1
inactive: [1] 0.12 | [2] 0.0129 | [3] 0.0799 | [4] -0.0931

Cc1ccc(CN2CCN(Cc3c[nH]c4ccccc34)CC2)cc1
inactive: [1] 0.0521 | [2] 0.0225 | [3] 0.104 | [4] 0.0231

CC(=O)c1cc2c(cc1O)OC(C)(C)C=C2
inactive: [1] 0.16 | [2] -0.0151 | [3] 0.126 | [4] 0.0912

CC(C(=O)O)N1C(=O)C(=Cc2cccnc2)SC1=S (stereo not given)
inactive: [1] -0.0281 | [2] 0.0107 | [3] 0.0923 | [4] -0.0695

CC(C(=O)O)N1C(=O)C(=Cc2ccccn2)SC1=S (stereo not given)
inactive: [3] 0.144 | [4] 0.106
active: [1] -2.05 | [2] -1.9

CC(C)N1C(=O)C(=Cc2ccccc2F)SC1=S
inactive: [1] 0.0965 | [2] 0.0324 | [3] 0.0812 | [4] -0.039

C=CC1=C(C)/C(=C/c2[nH]c(Cc3[nH]c(/C=C4\NC(=O)C(C)=C4C=C)c(C)c3CCC(=O)O)c(CCC(=O)O)c2C)NC1=O
inactive: [1] 0.0132 | [2] 0.0277 | [3] 0.0983 | [4] 0.128

S=c1[nH]nc(COc2ccc(Cl)cc2Cl)n1-c1ccccc1
inactive: [1] 0.00963 | [2] 0.148 | [3] 0.0937 | [4] 0.0872

C[C@@H]1CC[C@@]2(OC1)O[C@H]1C[C@H]3[C@@H]4CC[C@H]5C[C@@H](O)CC[C@]5(C)[C@H]4CC(=O)[C@]3(C)[C@H]1[C@@H]2C
inactive: [1] 0.102 | [2] -0.00894 | [3] 0.127 | [4] 0.0766
